Measured values as given in PubChem BioAssay AID2108 (National Center for Advancing Translational Sciences (NCATS), 2009).
Inconclusive results are not listed. Calls of active or inactive are those of the source. Calls follow the shape of the dose curve; as a rule, active = well fitted curve in the direction sought with a large enough effect; inconclusive = small, poorly fitted or top-dose-only effect, or effect the other way, or another doubt; inactive = no such curve, though single readings can be large or run the other way.

Target: Alpha-galactosidase A (Homo sapiens) (UniProt P06280)
Test: Confirmation of Inhibitors of Human alpha-Galactosidase Using Spleen Homogenate
Settings: alpha-galactosidase enzyme activity; series mostly up to 56.2 µM
Procedure, shortened: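 AC50 values come from Hill-equation fits of normalised 4-methylumbelliferone fluorescence (365/440 nm, read after NaOH/glycine stop). Enzyme source: spleen homogenate; substrate 1 mM final; pH 5.0 citrate buffer; 40 min at 37C; compound titration 0.5 nM–58 uM.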

Sequence of Alpha-galactosidase A (Homo sapiens) (P06280 32-429 limits assumed): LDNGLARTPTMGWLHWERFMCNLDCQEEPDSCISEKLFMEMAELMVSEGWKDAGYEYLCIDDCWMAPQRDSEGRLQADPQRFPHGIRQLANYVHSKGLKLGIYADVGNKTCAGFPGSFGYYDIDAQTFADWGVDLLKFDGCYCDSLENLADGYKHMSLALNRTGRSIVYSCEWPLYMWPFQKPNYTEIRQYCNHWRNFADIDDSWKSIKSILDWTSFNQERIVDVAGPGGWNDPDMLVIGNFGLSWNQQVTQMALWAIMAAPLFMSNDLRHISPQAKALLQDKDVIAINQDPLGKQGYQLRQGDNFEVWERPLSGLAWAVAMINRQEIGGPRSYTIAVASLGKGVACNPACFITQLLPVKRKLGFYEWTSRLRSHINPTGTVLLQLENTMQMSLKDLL

Row | Compound | outcome
1 | Cc1ccc(N=Nc2c(N)nn(-c3ccccc3)c2N)cc1 | inactive
2 | CCc1sc(-c2cc3ccc(O)cc3oc2=O)nc1-c1cc(C)ccc1C | inactive
3 | COc1cc(CNc2ccc(N3CCOCC3)cc2)cc(Br)c1OC | inactive
4 | OCC(O)C1OC(Nc2ccc(Cl)cc2)C(O)C1O (configuration not stated) | inactive
5 | COc1ccc(/C=C/c2nnc(NC(C)=O)s2)cc1 | inactive
6 | CCc1sc(-c2cc3cc(Cl)ccc3oc2=O)nc1-c1ccccc1 | inactive
7 | COc1ccc(/C=C/c2nnc(NC(=O)CSc3ccccc3)s2)cc1 | inactive
8 | COc1cc2cc(CN(Cc3nnnn3Cc3ccccc3)CC3CCCO3)c(=O)[nH]c2cc1OC (configuration not stated) | inactive
9 | COC(=O)c1ccccc1S(=O)(=O)N1CCOCC1 | inactive
10 | COc1ccccc1N1CCN(C(c2cccs2)C(C)NC(=O)c2cccs2)CC1 (configuration not stated) | inactive
11 | Fc1ccc(CNc2ccc(N3CCN(Cc4ccccc4)CC3)cc2)cc1 | inactive
12 | N#Cc1cccc(S(=O)(=O)N2CCOCC2)c1 | inactive
13 | O=C(O)c1cc2c(ccc3ccccc32)o1 | inactive
14 | Cc1nc(-n2nnc(CO)c2CO)nc2c1CCC2 | inactive
15 | CC1(C)CC(=O)c2cc(C(=O)NC3CCSC3=O)c(=O)n(-c3ccccc3)c2C1 (configuration not stated) | inactive
16 | O=C(O)c1cc(NCc2c(F)cccc2Cl)ccc1N1CCOCC1 | inactive
17 | CC(=O)N1CCN(c2ccc(NCc3ccc(C(C)C)cc3)cc2)CC1 | inactive
18 | CN(C(=O)N1CCN(S(=O)(=O)c2ccccc2)CC1)c1ccccc1 | inactive
19 | CCN(CC)S(=O)(=O)c1ccc2c(c1)C(=NNc1ccccc1)c1cc(S(=O)(=O)N(CC)CC)ccc1-2 | inactive

Row | Compound | outcome
20 | CC(=O)N1CCN(c2ccc(NCc3ccc4c(c3)OCO4)cc2)CC1 | inactive
21 | Cc1[nH]n(C(N)=S)c(=O)c1N=Nc1ccc2ccccc2c1 | inactive
22 | O=S(=O)(c1ccccc1F)N1CCOCC1 | inactive
23 | O=c1[nH]c2ccccc2nc1/C=C/c1ccc2c(c1)OCO2 | inactive
24 | Cc1ccc(S(=O)(=O)N2CCOCC2)cc1C | inactive
25 | C=C(C)CC(NCc1ccco1)c1ccc(OC)cc1 (configuration not stated) | inactive
26 | Cc1ccc(S(=O)(=O)N2CCN(C(=O)N(c3ccccc3)c3ccccc3)CC2)cc1 | inactive
27 | O=C(O)c1c[nH]c2ccc(S(=O)(=O)N3CCOCC3)cc12 | inactive
28 | OCC(CO)NC1C[C@](O)(CO)[C@@H](O)[C@H](O)[C@H]1O (some centres not stated) | inactive
29 | O=C1c2cc(O)c(O)cc2S(=O)(=O)C1c1ccccc1 (configuration not stated) | inactive
30 | Cc1ccc(S(=O)(=O)NN2C(=O)/C(=C\c3ccc(Cl)cc3)SC2=S)cc1 | inactive
31 | CCOc1ccc2c(c1)c(=O)c(S(=O)(=O)c1ccc(C)cc1)cn2Cc1ccccc1Cl | inactive
32 | COc1ccc(-c2nnc(NC(=O)CSc3ccc(Cl)cc3)s2)cc1 | inactive
33 | Cn1c(=O)c2sccc2n2c(CCCC(=O)Nc3ccc(F)c(F)c3)nnc12 | inactive
34 | OCCN1CC(O)C(O)C(O)C1CO (configuration not stated) | inactive
35 | CCc1ccc(-c2nc(-c3cc4ccc(OC(C)=O)cc4oc3=O)sc2C)cc1 | inactive
36 | O=C(Nc1nc2c(s1)CN(Cc1ccccc1)CC2)C1CCCC1 | inactive
37 | COc1ccc(/C=C/c2nnc(NC(=O)CSc3ccc(C)cc3)s2)cc1 | inactive
